From the supplement of paper PMC11417369 come the findings set out here.

± gives the standard deviation of the averaged measurements. The full ranking holds about 25,000 sequences; the median of “ln(normalized median fluorescence intensity)” is about 10, and the highest 2% start at about 12. Many of the other results were omitted from the sample, so the highest values are more common in it than they were.

The test system of the assay is PfAP2-G AP2 domain (GST-tagged). Put plainly: gcPBM binding intensity (ln(normalized median fluorescence intensity)); higher = stronger DNA binding. The method, boiled down:
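An Agilent 4 × 180k array of primer-extended double-stranded 36-bp intergenic genomic probes, with negative controls, was incubated for 1 h with GST-tagged P. falciparum DNA-binding domains expressed in E. coli. Alexa488 anti-GST antibody detected bound protein, scanned at 488 nm. Binding intensity is the highest Masliner-normalised natural-log median intensity across replicate spots of either probe orientation.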
Regarding “TAAACATATAAAAAGGGTACACATTAAACATAGTAT [XGTACX_site7096]”, the “gcPBM binding intensity (ln)” value is 11.3 ± 0.79.
As to “GCCTATATGTTTAGTTGTACTCCTAATATTATTTGT [XGTACX_site6060]”, the “gcPBM binding intensity (ln)” value amounted to 11.7 ± 1.1.
The same measure for “CTTTATATATAGTGTACACATTAAACAAATCTCAAT [CACACA_site5845]”: 11.6 ± 1.
Under “TAATAATATATTTGTAGTACACAATTTTTTATAACT [XGTACX_site3951]” stands 11.6 ± 0.89; under “TAATATTTTTTGTGTACACATATATATATATATATA [CACACA_site5504]”, 11.7 ± 0.88; under “AGAAATATATATATATATATATATATATATATATAT [TGCATGCA_negctrl_site375]”, 10 ± 0.88.
Consider “AATATAAATAAAAACACACACACACCCATATATATA [CACACA_site2267]”, for which the “gcPBM binding intensity (ln)” value was 10.1 ± 0.32.
Take “TAAAAAAAAAGAAGCTGTACTAAAAAATTTATATTA [XGTACX_site7408]”: the “gcPBM binding intensity (ln)” value came to 11.1 ± 0.81.
The same measure for “TAAGCCAAGGGATAAATAAAATAACAAAATGAAATC [GTGCAC_negctrl_site601]”: 9.66 ± 0.36.
Under “TTTTTTTTTTTTAGAGTACACACTTTTTTACATTTA [CACACA_site3836]” stands 11.4 ± 0.83.
The same measure for “ATAAATAAAGGACACACACACACACTAGAAAAAAAA [CACACA_site5450]”: 11.2 ± 0.92; for “AGTTTATATTATTAAAGTACATATATATATTCTTAA [XGTACX_site3164]”: 11.1 ± 0.76.
Take CATTATTCATTTTGGATGCACTGACAGAAAAATGGT: the “gcPBM binding intensity (ln)” value turned out to be 10.4 ± 0.18.
On to “AATTATATAAGCCACGCATGTGTGCATAAAAATACA [TGCATGCA_site114]”, for which the “gcPBM binding intensity (ln)” value worked out at 10.2 ± 0.14.
Turning to “TATAAATTATATATTTGTACGTATATCACATATATA [XGTACX_site7053]”, the “gcPBM binding intensity (ln)” value turned out to be 11.3 ± 0.84.
The same measure for “CATATGCGTCTTGCCTTGCACACTTTTATGAAAAAA [CACACA_site2055]”: 10.4 ± 0.26; for “ATATGTACAAATTATACACACATGTACAATTATATA [CACACA_site1253]”: 11.3 ± 0.79.
The same measure for “CCGTATTCAAAAAGGAGTACACAATTATATGTTATA [XGTACX_site641]”: 11.7 ± 1.
The same measure for “ACAAAATTTACAAAATGTACAAAATTTACAAAATAT [XGTACX_site3542]”: 10.8 ± 0.49.
Take “AATAGCCCATATGGAATACACACTGAAAATAAAAAA [CACACA_site3373]”: the “gcPBM binding intensity (ln)” value is 10.3 ± 0.26.
Under “TATAATGAACATATGTGTACATATATTTTTTAAATT [XGTACX_site8736]” stands 11.4 ± 0.72; under “TCTTATTTTTTTATATATACAAAGTTTTATATATAT [GTGCAC_negctrl_site314]”, 9.915 ± 0.049; under “TTTTTTTTTTTTTACACACACAAAATATTATCTGTA [CACACA_site5378]”, 9.83 ± 0.42.
In the case of “AAATTAAAATAAAATAGTACATATATTTATATTTTT [XGTACX_site1687]”, the “gcPBM binding intensity (ln)” value is 11.1 ± 0.69.
As to “TATAAAAATAAAAAAAGTACACATAAAAATATATAT [XGTACX_site5189]”, the “gcPBM binding intensity (ln)” value stood at 11.5 ± 0.78.
The same measure for “TATTTATATAGGTATACACACATACAAATATGTAAA [CACACA_site7705]”: 10 ± 0.28; for “ACAATAAAGAAGTGTACACATATATCAATAAAAAAA [CACACA_site5228]”: 11.6 ± 0.95.
Under “AATTAGATGGATAAATGTACATAATGTGAATATATT [XGTACX_site86]” stands 11 ± 0.4.
For “TAAAAAAAATACAAAAGTACACAAAATTATACGTTA [XGTACX_site4656]”, the “gcPBM binding intensity (ln)” value was 11.5 ± 0.96.
The same measure for “ATTTAAGGGGTGTATGCACACGACTATTCCGTATGA [CACACA_site4738]”: 10.23 ± 0.092; for “CTATAATAGAAGTGTACACACATATTTATGTCTGTA [CACACA_site7462]”: 11.7 ± 0.93.
The same measure for “AAAGAATAATTAAATACACACATATTACAGTAAAAA [CACACA_site2450]”: 10.03 ± 0.092; for “ATATAAATATGACACACACACAAAAAAAATAAAGAC [CACACA_site6208]”: 10.3 ± 0.2.
The same measure for “ATATATATATACATATGTACATATAAAATAATTTTG [XGTACX_site3731]”: 11.1 ± 0.74.
Consider “TAATTATTTCGTATATTTGAATGGTACATGCTTATA [CACACA_negctrl_site1178]”, for which the “gcPBM binding intensity (ln)” value was found to be 10.7 ± 0.6.
Under “ATACATATACACATATGTACATATGAAAAGAAAAAT [XGTACX_site6445]” stands 11.1 ± 0.64.
The same measure for “AAAAAAAAAAAAAGATGTACATATATTTTTATTATA [XGTACX_site654]”: 11.4 ± 0.96; for “ATATATATGTATGTATGTACACACAAAAAATGGAAT [XGTACX_site7879]”: 11.5 ± 0.79; for “ATATGTATATATAAAAGTACGCGTAAAAAAAAAAAA [XGTACX_site5377]”: 11.7 ± 1.3.
Under “CATGTGCATATTAAATGTACATATATACATATATAC [XGTACX_site857]” stands 10.9 ± 0.58; under “TTATTTTTTTTGTGTTGTACAATTTATTACTACTAA [XGTACX_site346]”, 11.3 ± 0.82.
With “TGCACAAAGTTATGCACACACCTAAAATTAATTTTT [CACACA_site7385]”, the “gcPBM binding intensity (ln)” value came out at 10.05 ± 0.071.
Under “GAAATATTTGTAAAAACATGCATGGTACTTTTAAAA [TGCATGCA_site6]” stands 11 ± 0.7; under “ACATATAAAATGTATACACACAAATATTACATATAT [CACACA_site1472]”, 10.1 ± 0.11.
Under “CGTTAAAGGGAATGTATACACACGTTTCTCTATGTT [CACACA_site1198]” stands 10.2 ± 0.16.
